Hits are enriched below; roughly 6% of the tested compounds scored in any of these assays.
D1 potentiator: enhances dopamine response at the human D1 receptor | HEK293 TREx D1 cells, calcium flux, dopamine EC20 potentiation | potentiation, % at 10 µM | 0.036% of 360,000 active | P21728; in the data active = potentiation above about 30%; note: 0% is about no effect
Target sequence (P21728 whole entry, looked up): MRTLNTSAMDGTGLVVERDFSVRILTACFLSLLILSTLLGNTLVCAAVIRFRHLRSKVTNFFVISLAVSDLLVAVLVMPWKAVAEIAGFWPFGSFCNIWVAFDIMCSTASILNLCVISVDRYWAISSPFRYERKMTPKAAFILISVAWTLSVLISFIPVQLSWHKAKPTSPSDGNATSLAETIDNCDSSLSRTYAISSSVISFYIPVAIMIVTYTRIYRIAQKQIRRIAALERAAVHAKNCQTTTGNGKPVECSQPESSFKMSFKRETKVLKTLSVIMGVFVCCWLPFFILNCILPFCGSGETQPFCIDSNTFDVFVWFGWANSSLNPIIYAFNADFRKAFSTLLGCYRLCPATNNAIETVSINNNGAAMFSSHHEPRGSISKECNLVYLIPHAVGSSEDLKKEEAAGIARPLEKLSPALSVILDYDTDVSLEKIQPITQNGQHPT
BCR signal inh: inhibitors of chronic active B-cell receptor signaling. ABC-DLBCL IkBa-CBG/CBR reporter, luminescence ratio, 4 h. Potency, µM (titrated, usually from 46.1 µM), for the others: top-dose activity change, negative = inhibition, most hits filed as inhibitors. 0.05% of 340,000 active. AID 493014; active = well fitted inhibition curve with a large enough effect in the signal ratio, with a control signal flat, not every such curve was filed as active; inconclusive = small, poorly fitted or top-dose-only effect, or effect the other way, or a change in a side signal; the % refers to the signal ratio;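 note: potency is the fitted concentration of half-maximal effect; plate controls were basal doxycycline-induced cells for no effect and cells given 10 µM MG132 for full effect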
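Cell line TMD8 (human ABC DLBCL), stably expressing tet-inducible CBG68-IkBa fusion and CBR; IMDM/0.5% FBS; cpd up to 46 uM; dox induction, 4 h, 37C/5% CO2; dual luminescence; green/red ratio; MG132 control.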
D3 antag: antagonists of human D3 dopamine receptor; D3R cells, DiscoveRx beta-arrestin luminescence, antagonist mode; active compounds read low; 2.5% of 360,000 active; max response, negative = inhibition, %; in the data active = max response below about -50%; inconclusive = no clear call, values can overlap the other calls; note: % is set by controls: 0 for no effect and ±100 for the full control effect
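Cells expressing the human receptor were seeded at 1500 cells/well, incubated overnight at 37 degrees C in 5% CO2, then exposed to library compounds with dopamine controls for 90 minutes at 37 degrees C before luminescent detection.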
D1 antagonist: antagonists of human D1 dopamine receptor. HEK293 TREx D1 cells, calcium flux, dopamine EC80; active compounds read low. P21728. 3.2% of 360,000 active. activity change, negative = inhibition, % at 10 µM; in the data active = activity change below about -30%; note: % is set by controls: 0 for no effect and ±100 for the full control effect
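Calcium flux readout: force-coupled, inducible Hek293 Trex D1 line, cells induced overnight at 30 C with tetracycline, dye-loaded 30–90 min at RT. Antagonism scored against EC80 dopamine challenge given 180 s after compound.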
DRD3 agonist: activates the human D3 dopamine receptor | P35462 | AID 652048 | 0.58% of 410,000 active | max activation, % | D3R DiscoveRx beta-arrestin cells, luminescence, 90 min; in the data active = max activation above about 30%; note: 0% is about no effect
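Agonist-mode cell screen: cells plated at 1500/well and incubated overnight at 37 °C, then exposed to library compounds for 90 min at 37 °C. Detection reagent was added for 30–60 min at room temperature, and luminescence was read.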
D1 agonist: agonists of human D1 dopamine receptor; activation, % at 2 µM; AID 504660; 1% of 360,000 active; HEK293 T-REx D1 cells, calcium flux, agonist mode; in the data active = activation above about 30%; note: 0% is about no effect
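Agonism was scored from calcium flux recorded over 180 s (1 read/s) after pintool compound addition, following a 10-cycle baseline. Cells were inducible force-coupled HEK293 TREx D1, plated overnight at 30 C and loaded with no-wash calcium dye.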
Active calls of the source: *; u = inconclusive; x = no result given; ! = not confirmed by another sample.

SMILES	D1 potentiator	BCR signal inh	D3 antag	D1 antagonist	DRD3 agonist	D1 agonist
COc1cc(/C=C2/SC(=Nc3ccc(O)cc3)NC2=O)cc(OC)c1O	-4	u	-9	-5	0	47*
Cc1cccc(NC(=O)c2c(F)c(F)c(F)c(F)c2F)c1	-7	12%	2	-8	-5	5
O=C(C1CCC(CNS(=O)(=O)c2cccs2)CC1)N1CCN(c2ccc(Cl)cc2)CC1 (stereo unspecified)	-4	u	98	11	41*!	9
CCOc1ccc(-n2ccnc2SCC(=O)Nc2cccc3ccccc23)cc1	-5	x	x	14	5	2
O=C(CSc1ccc2nc(-c3ccccc3)cn2n1)Nc1ccccc1C(F)(F)F	-3	x	x	-71*	2	0
COc1ccc(NC(=O)Cn2cc(C(=O)C3CCCCC3)c3ccccc32)cc1	-9	x	x	-10	1	2
CN[C@@H]1[C@@H](O)[C@@H](O[C@@H]2[C@@H](O)[C@H](OC3OC(CN)=CCC3N)[C@@H](N)C[C@H]2N)OC[C@]1(C)O (stereo partly specified)	x	x	x	x	-7	x
COc1ccc(NC(=O)C2CCCN(CCCc3ccccc3)C2)cc1OCC(C)C (stereo unspecified)	-6	u	-16	-3	-9	90*
CC(=O)Nc1ccc(NC(=O)C2CCN(c3c(NC(C)=O)c(C)nn3-c3ccccc3)CC2)cc1	-1	x	x	-36*	-6	3
CCOc1ccccc1NC(=O)N1CCC(C(=O)c2ccc(F)cc2)CC1	4	u	-4	x	2	-1
COc1cccc(N2CCN(C(=O)c3cccnc3)CC2)c1	6	4%	-8	-39*	2	3
CC1CCN(S(=O)(=O)c2cccc(C(=O)N3CCN(c4ccc(F)cc4)CC3)c2)CC1	-3	u	-24	-39*	-6	4
Clc1cccc(CNCCCSc2ncccn2)c1	-3	2%	-52*	21	-24	3
Cc1ccc(-n2c(C)cc(C(=O)CSc3n[nH]c(N)n3)c2C)cc1	-1	-5%	33	3	39*	2
CC1CCCN(CCCOc2ccc([N+](=O)[O-])cc2)C1 (stereo unspecified)	1	1%	-14	-1	-7	3
COc1ccc(C2CCCN2C(=S)Nc2cccc(Cl)c2)cc1OC (stereo unspecified)	1	6%	-9	-2	13	2
Cc1cc(NC(=O)C2CC(c3ccc(F)cc3)=NO2)n(-c2ccccc2)n1 (stereo unspecified)	x	u	22	-64*	4	1
CCCCS(=O)(=O)c1oc(-c2cccs2)nc1S(=O)(=O)c1ccc(F)cc1	4	x	x	1	-26	81*
Cc1c(C(=O)Nc2ccccc2Br)oc2ccc(S(=O)(=O)N3CCCCCC3)cc12	1	7%	x	4	-3	-4
OC(COc1ccc2c(c1)OCO2)CN1CCc2ccccc2C1 (stereo unspecified)	-8	0%	-78*	-13	-35	3
N#C/C(=C/c1ccc(N2CCCCCC2)o1)c1ccc(Cl)cc1	-4	u	-64*	-9	-26	-1
Cc1ccc(C(=O)CSc2ncc3c(n2)-c2ccccc2N(Cc2ccc(Cl)cc2)S3(=O)=O)cc1	0	x	x	-6	-6	3
CC(Oc1ccc2c3c(c(=O)oc2c1)CCC3)C(=O)NCC1CCC(C(=O)O)CC1 (stereo unspecified)	-3	-4%	225	9	43*	0
CCOC(=O)C(CCSC)Nc1nc(Cl)nc(Nc2ccc(Cl)cc2)n1 (stereo unspecified)	x	x	-58*	x	-13	x
O=S(=O)(Cc1ccccc1)CS(=O)(=O)Cc1ccccc1	x	x	1	x	9	x
SMILES	D1 potentiator	BCR signal inh	D3 antag	D1 antagonist	DRD3 agonist	D1 agonist
C#CC(=O)N(c1cccc(OC)c1)C(C(=O)NC1CCCC1)c1cccs1 (stereo unspecified)	-6	u	-63*	-6	-31	3
Cc1nc2ncnn2c(C)c1CCC(=O)N1CCN(c2ccccc2)CC1	-3	x	x	19	-5	-1
COc1ccccc1Cn1c(=O)c2ccccc2n2c(SCC(=O)N3CCCCC3)nnc12	0	9%	15	8	6	0
O=C(NCCN1CCOCC1)C(=O)NCC1OCCN1S(=O)(=O)c1ccc(Cl)cc1 (stereo unspecified)	x	x	-18	x	-1	x
O=c1c([N+](=O)[O-])c(NCCN2CCCCCC2)c2ccccc2n1-c1ccccc1	0	u	-98*	13	-16	0
COCCn1nnnc1C(c1cccc(C(F)(F)F)c1)N1CCN(Cc2ccccc2)CC1 (stereo unspecified)	-4	1%	u	3	-2	0
O=C(O)c1ccccc1-c1nc2ccccc2c(=O)[nH]1	5	-6%	3	-40*	2	-1
CCC1CCc2sc(C(=O)NC3CCN(Cc4ccccc4)CC3)cc2C1 (stereo unspecified)	-5	-3%	-72*	9	-32	14
Cc1ccc(NC(=O)CC2Sc3ccccc3NC2=O)c(Br)c1 (stereo unspecified)	-2	x	x	3	4	3
Cc1ccc(C)c(OCCC(=O)OCC(=O)Nc2ccc(N3CCOCC3)cc2)c1	-5	-9%	0	-53*	-12	9
Cc1sc2c(c1C)c(=O)n(-c1ccc(Cl)cc1)c(=O)n2Cc1cc(=O)n2cc(Br)ccc2n1	3	x	x	4	-10	1
Cc1nn(CCC(=O)NNC(=S)NCC(C)C)c(C)c1Br	-1	16µM*	-104*	x	-53	-1
O=C(CN1CCN(Cc2ccccc2)CC1)N1CCCc2ccccc21	-3	-1%	-51*	-3	-22	-1
COc1ccc(C(=O)N2[C@@H](C(C)C)COc3cc(Br)ccc3S2(=O)=O)cc1	x	x	-24	x	9	x
O=C(c1cccs1)c1ccc(-c2cccs2)s1	-2	u	u	-38*	-9	70*
CC(=O)Nc1cccc(-c2ccnc3c2CC(C)(C(=O)NCc2cccs2)O3)c1 (stereo unspecified)	x	x	0	x	-12	x
CN1CCc2sc(NC(=O)Cc3ccccc3)c(C(=O)Nc3ccc(Cl)cc3)c2C1	-6	x	x	-53*	x	23
COc1cccc2cc(-c3nnc(Nc4c(F)cccc4F)s3)c(=O)oc12	-3	u	x	-7	2	1
COc1cc(Br)cc(C=Nc2cccc(C(F)(F)F)c2)c1O	-4	u	-81*	33	-14	4
CCc1ccc(OCC(=O)Nc2cc(-c3nc4cc(C)ccc4o3)ccc2C)cc1	-1	x	x	-5	6	-1
O=C(N/N=C/c1cc(Br)cc(Br)c1O)c1ccncc1	14	5%	5	-4	7	54*
O=C(Cn1cnc2c(NCc3ccccc3)ncnc21)NCCN1CCOCC1	x	-7%	-5	x	-26	x
Cc1cccc(-c2nc(Cn3c(=O)cc(-c4ccccc4)c4c(C)nn(C)c43)c(C)o2)c1	-4	x	x	-3	-14	9

Bioassay records deposited in PubChem BioAssay by National Center for Advancing Translational Sciences (NCATS).
